Active and inactive are the calls of the source. Rule as the data show it: active = fold change permeability below about 0.7 or above about 1.3; inactive = in between.
Assay: compounds altering in vitro BBB leakiness – cell-based, FITC-avidin fluorescence, HTS, primary screen (AID 1963498); also: test concentration not given here
Settings: brain endothelial barrier, actives lie on both sides

Structure (SMILES)	fold change permeability
CN1C(=O)c2sccc2N(C)c2nc(Nc3ccc(S(N)(=O)=O)cc3)ncc21	1.8 (active)
CC(=O)C1=C(C)N(c2cccc(C(F)(F)F)c2)C(=O)N[C@@H]1c1ccc(C#N)nc1	1.1 (inactive)
COc1cccc(OC)c1OCCNCC1CSc2ccccc2O1 (configuration not stated)	1.1 (inactive)
CN(C)CCCc1cc(C(=O)Nc2ccc(-c3ccncc3)cc2)ccc1O	1 (inactive)
CN(C)c1cc2c(Nc3ccc4c(cnn4Cc4ccccc4)c3)ncnc2cn1	3.5 (active)
CCCn1c(=O)c2c(ncn2C)n(CCC)c1=O	1 (inactive)
NCCCCC(=O)O	1.1 (inactive)
